An excerpt weighted towards active compounds, which were near 22% of everything screened.
Shiga inhibitor = A qHTS for Small Molecule Inhibitors of Shiga Toxin; inhibition, % at 38.7 µM; Vero cells, Shiga toxin protein synthesis inhibition reporter; AID 2315, 2010; hit rate 9.2% among 290,000; in the data active means inhibition mostly above about 28%, no sharp cut-off; inactive means mostly below about 43%; further: 0% is about no effect
Pf growth 96h = Primary qHTS for delayed death inhibitors of the malarial parasite plastid, 96 hour incubation | P. falciparum luciferase reporter growth, 96 h | Potency, µM (titrated, usually from 28.7 µM), inactives show at the highest dose activity change, negative = inhibition, actives largely listed as inhibitors | hit rate 6.9% among 320,000; further: potency means the concentration at half of the fitted maximal effect; on the % scale 0 is the no-effect control and ±100 the full control effect
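Delayed-death screen, second-generation endpoint: infected erythrocytes, 2% hematocrit, 0.05% parasitemia final; 96 hours at 37 C, 5% CO2; luciferase detection reagent; luminescence decrease equals reduced growth.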
Pf growth 48h = Primary qHTS for delayed death inhibitors of the malarial parasite plastid, 48 hour incubation. AID 504832, 2011. Potency, µM (titrated, usually from 28.7 µM), for inactives: top-dose activity change, negative = inhibition, most hits filed as inhibitors. P. falciparum luciferase growth in erythrocytes, 48 h. hit rate 5.9% among 310,000; further: potency means the concentration at half of the fitted maximal effect; on the % scale 0 is the no-effect control and ±100 the full control effect
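Compounds are pin-transferred into medium, infected erythrocytes (2% hematocrit, 0.1% parasitemia final) are added, and plates sit one parasite generation at 37 C in 5% CO2. Detection reagent is then added and luminescence measured.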
LmPK inhibitor = qHTS Assay for Inhibitors of Leishmania Mexicana Pyruvate Kinase (LmPK); Q27686; purified LmPK, Kinase-Glo ATP luminescence, 1 h; Potency, µM (series often up to 57.5 µM), inactives show at the top dose activity change, negative = inhibition, most hits filed as inhibitors; hit rate 0.37% among 290,000; AID 1721, 2009; further: potency means the concentration at half of the fitted maximal effect; on the % scale 0 is the no-effect control and ±100 the full control effect
Target sequence (Q27686 whole entry, looked up): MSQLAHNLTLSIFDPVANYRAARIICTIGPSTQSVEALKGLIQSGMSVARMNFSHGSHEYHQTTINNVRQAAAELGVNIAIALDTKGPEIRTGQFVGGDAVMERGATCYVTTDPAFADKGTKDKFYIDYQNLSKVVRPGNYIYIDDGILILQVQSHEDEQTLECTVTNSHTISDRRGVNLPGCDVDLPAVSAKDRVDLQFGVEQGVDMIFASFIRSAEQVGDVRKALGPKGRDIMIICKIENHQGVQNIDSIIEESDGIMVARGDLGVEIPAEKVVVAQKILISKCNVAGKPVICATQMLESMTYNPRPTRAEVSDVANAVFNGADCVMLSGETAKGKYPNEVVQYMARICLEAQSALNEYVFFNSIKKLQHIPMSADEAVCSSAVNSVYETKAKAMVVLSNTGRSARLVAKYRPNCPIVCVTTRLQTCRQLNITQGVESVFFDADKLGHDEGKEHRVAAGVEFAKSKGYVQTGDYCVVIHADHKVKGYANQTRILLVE
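Kinase-Glo luminescence read after 1 h RT reaction of 0.1 nM LmPK with 0.5 mM PEP and 0.1 mM ADP. Activity scaled between uninhibited and enzyme-free controls.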
CHX counter = Cycloheximide Counterscreen for Small Molecule Inhibitors of Shiga Toxin. cell reporter, cycloheximide protein synthesis inhibition counterscreen. max response, %. hit rate 12% among 300,000. AID 2314, 2010; in the data active means max response mostly above about 13%, no sharp cut-off; inactive means mostly below about 14%; further: read at 38.3 µM for the half of the compounds with a filed dose; 0% is about no effect
Starred values were filed as active, the others as inactive; i = inactive; ? = inconclusive; · = no result shown; [ ] = remark or other dose. Unless noted, the call rests on the fitted dose curve; in most records, active means well fitted inhibition curve with a large enough effect; inconclusive means small, poorly fitted or top-dose-only effect, or another doubt; inactive means no such curve, though single readings can be large or run the other way.

SMILES	Shiga inhibitor	Pf growth 96h	Pf growth 48h	LmPK inhibitor	CHX counter
Cn1nc(-c2ccccc2)c2ncc(C(F)(F)F)cc21	-16.8	4.4%	23.4%	-7.6%	6.5
CC1CCCCN1C(=O)COC(=O)/C=C/c1ccc2ccccc2n1 (stereo not given)	47.7*	?	-5.0%	0.0%	47.8*
CCOC(=O)c1ccc(NC(=O)c2nc[nH]c2C(=O)NCCCCNC(=O)c2[nH]cnc2C(=O)Nc2ccc(C(=O)OCC)cc2)cc1	·	1.47µM*	?	·	·
CC1(c2ccc(OC(F)F)cc2)NC(=O)N(CC(=O)N2CCN(C(=O)c3ccco3)CC2)C1=O (stereo not given)	·	-8.0%	1.9%	·	·
O=C(Nc1cccc(-c2nn[nH]n2)c1)c1csc2c1CCCC2	30.5	?	-6.8%	5.5%	0.3
CNC(=O)c1cc(Nc2nnc(C)c3ccccc23)ccc1OC	44.9	·	0.0%	3.0%	2.6
O=C(O)CCc1ccc(S(=O)(=O)Nc2ccccc2C(=O)NCCc2ccccc2)cc1	79.6*	168.9%	135.3%	1.4%	30.0*
COc1cc(NC(=O)c2cccc(F)c2)ccc1NC(=O)c1cc2ccccc2o1	-7.5	?	-9.4%	5.7%	-3.1
CCOC(=O)c1ccc(NS(=O)(=O)c2ccc3c(c2)NC(=O)CCS3)cc1	-2.2	?	-16.4%	-0.1%	1.7
Cc1ccc2nc3c(cc(C(=O)NCCc4ccccc4)c(=N)n3CCCN3CCOCC3)c(=O)n2c1	3.5	?	?	-4.2%	-4.1
C=Cc1ncc(OC)c2c1[nH]c1ccccc12	·	34.0%	-19.6%	·	·
OC1CCCN(c2c3c(nc4cc(-c5cccc(Cl)c5)nn24)CCC3)C1 (stereo not given)	3.0	0.0%	4.65µM*	2.5%	8.4
CC(=O)COc1ccc2c(c1C)O/C(=C\c1ccco1)C2=O	127.3*	57.7%	69.2%	6.0%	82.4*
Cc1ccc(-c2cc(C(=O)Nc3ccc(S(=O)(=O)Nc4ncccn4)cc3)[nH]n2)c(O)c1C	-2.8	9.28µM*	?	6.2%	1.0
O=C(CN(c1ccc(Cl)c(Cl)c1)S(=O)(=O)c1ccccc1)N1CCc2ccccc2C1	-1.8	105.2%	?	2.0%	-2.2
COc1ccccc1C(CNC(=O)c1cccc(NS(=O)(=O)c2ccc(C)c(F)c2)c1)N(C)C (stereo not given)	·	9.28µM*	?	·	·
Cc1ccc(NC(=O)c2cc(NC(=O)c3ccco3)ccc2N2CCOCC2)cc1Cl	-9.1	4.4%	·	-0.5%	-2.2
CC(=O)Nc1ccc(NC(=O)C2C3CCC(C3)C2C(=O)O)cc1 (stereo not given)	14.1	22.1%	-7.4%	-0.5%	-2.7
Cc1ccc(NC(=S)Nc2ccc(Cl)c(Cl)c2)c(OC(F)F)c1	-9.2	4.15µM*	?	2.6%	-1.2
CSc1nsc(SCC(=O)NCc2ccc(C)cc2)n1	-4.7	-19.2%	4.2%	-1.1%	-3.1
CC1CCN(C(=O)C2CCN(S(=O)(=O)c3cccs3)CC2)CC1	41.2	-26.4%	27.7%	0.4%	16.8*
O=C(Nc1nnc(S(=O)(=O)N2CCOCC2)s1)c1ccccc1F	15.1	11.5%	-3.3%	-3.6%	16.8*
COc1ccccc1NS(=O)(=O)c1cc(NC(C)=O)ccc1N1CCCCC1	-7.8	9.28µM*	-29.3%	5.5%	-1.4
O=C(N/N=C/c1cc([N+](=O)[O-])ccc1O)NC12CC3CC(CC(C3)C1)C2	96.2*	3.29µM*	-66.6%	4.1%	73.4*
COc1ccccc1CCNC(=O)CNC(=O)c1ccc2ccccc2c1	35.1	21.6%	0.0%	-3.3%	-2.1
SMILES	Shiga inhibitor	Pf growth 96h	Pf growth 48h	LmPK inhibitor	CHX counter
COc1ccccc1CNC(=O)CNC(=O)[C@@H]1Cc2ccccc2CN1	-3.2	?	?	5.4%	-3.3
Cc1cccc(C(=O)NNC(=O)c2ccc(Cl)cc2)c1O	79.0*	88.6%	78.3%	3.3%	30.4*
S=C(NCC1CCCO1)Nc1cccc2ccccc12 (stereo not given)	-10.1	1.04µM*	11.8%	-4.7%	5.9
Cc1nn(Cc2ccccc2Cl)c2sc(C(=O)NCc3ccc4c(c3)OCO4)cc12	-2.0	11.7µM*	·	-1.3%	14.5
Cc1ccc(C(=O)NCC(c2ccco2)N2CCOCC2)cc1 (stereo not given)	·	6.57µM*	?	·	·
O=C(N/N=C/c1cc([N+](=O)[O-])ccc1Cl)c1cnccn1	-10.2	-12.2%	-0.3%	8.2%	-1.5

Screening results: PubChem, National Center for Advancing Translational Sciences (NCATS)
